High-throughput results (PubChem BioAssay)
PGC1a acetyl inh: inhibitors of PGC1a acetylation signal, primary screen, cell-based, U2OS, AlphaScreen, inhibitor mode; AlphaScreen anti-acetyl-lysine; with virally co-expressed GCN5 acetyltransferase; AID 651687, 2012; 350,000 tested, 0.17% active; inhibition, % at 15.6 µM;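 active = every replicate shows inhibition of at least 40%; inconclusive = mean inhibition at least 40% but some replicate below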;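 also: 0% = neutral control wells and 100% = positive control wells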
Ecoli rRNA inh: reduced GFP signal of wild-type E. coli, primary screen, bacterial rRNA inhibitor project, GFP/RFP fluorescence, OD600, single point; 350,000 tested, 1.6% active; GFP signal change (wild-type ribosome), % (test concentration not listed); E. coli WT GFP vs humanized-ribosome RFP mutants, 24 h; active compounds read low; DMSO median 0, no signal -100;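 active = significant combined selectivity score with lowered wild-type GFP, culture density cut under 30%, mutant RFP and density less affected; inactive = any of these conditions unmet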
ERAP1 inh: human ERAP1 aminopeptidase inhibitors, primary screen, biochemical, single point, plate reader; AID 652197, 2013; recombinant ERAP1, Leu-AMC fluorescence, 60 min; inhibition, % at 10.7 µM; 340,000 tested, 0.15% active; Endoplasmic reticulum aminopeptidase 1 (Homo sapiens), Q9NZ08;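 active = mean replicate inhibition of at least 30%, or all replicates individually reaching that 30% level; inactive = mean below 30% and not every replicate reaching it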;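 also: 0% = neutral control wells and 100% = L-leucinethiol positive control wells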
INS-1E GSIS act: GLuc luminescence reporter in INS-1E cells, primary screen for activators of glucose-dependent secretion of insulin; INS-1E GLuc reporter insulin secretion, 2-3 h; 370,000 tested, 0.61% active; activation, % at 16.6 µM;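 active = lowest replicate activation of at least 40%, so every replicate reaches that level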;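 also: 0% = median of neutral control wells and 100% = median of IBMX positive control wells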
CaV13 ICDI inh: Primary screen for inhibitors of IQ motif and Ca2+-dependent inactivation inhibitor domain binding in CACNA1D, Förster resonance energy transfer in living cells, … | 340,000 tested, 0.098% active | AID 743397 | inhibition, % at 12.3 µM | HEK cells, CFP/YFP FRET ICDI-IQ, plate reader, 10 min; percent FRET-ratio fall versus neutral wells;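 active = mean replicate inhibition of at least 30% and at least 1% of replicates passing that level; inconclusive = only one of the two criteria is met; inactive = neither criterion is met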;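 also: 0% = median of the neutral control wells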
DENV2 CPE: inhibitors of DENV2 cytopathic effect, primary screen, cell-based, plate reader, single concentration | DENV2-infected cells, cytopathic effect rescue | CPE inhibition, % at 9.99 µM | 350,000 tested, 1.7% active | AID 651640, 2012; in the data active = CPE inhibition above about 20%, passing the limit was not always enough; inconclusive = no clear call, values can overlap the other calls; tested in BHK-21 cells;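 also: 0% = median of neutral control wells and 100% = median of positive control wells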
* hit, by the source's call; u = inconclusive; x = not tested or not shown. Sampled rows, rich in hits. Any-hit rate of the full collection: about 3.2%.

SMILES	PGC1a acetyl inh	Ecoli rRNA inh	ERAP1 inh	INS-1E GSIS act	CaV13 ICDI inh	DENV2 CPE
N#C[C@H]1[C@@H](c2ccc(C#Cc3ccccc3F)cc2)[C@@H](CO)N1C(=O)C1CCCC1	x	-44	1	-33	x	33*
O=C(NNc1c2ccccc2nc2ccccc12)c1cccc(O)c1	x	x	x	-36	-4	x
COc1cc2cc(CCOC(=O)CCCC(=O)O)oc(=O)c2cc1OC	8	3	-1	-8	-5	-7
Cc1ccc(S(=O)(=O)Nc2ccc3c(c2)C(=O)N([C@@H](C)CO)C[C@@H](C)[C@@H](CN(C)S(=O)(=O)c2cccs2)OCCCC[C@@H](C)O3)cc1	-11	-6	1	0	x	40*
CO[C@@H]1CN(C)C(=O)c2ccc(NC(C)=O)cc2OC[C@H](C)N(C(=O)c2ccccc2)C[C@@H]1C	x	0	x	24	x	x
COc1ccc(-c2ccc([C@H]3[C@@H](CO)N4CCCCN(CC5CCOCC5)C[C@@H]34)cc2)cc1	0	2	-1	8	x	24*
N#Cc1sc2nc(-c3ccccc3)cc(-c3ccco3)c2c1N	7	x	x	x	-9	x
C[C@@H]1CCCCO[C@@H](CN(C)C(=O)Nc2ccccc2)[C@H](C)CN([C@H](C)CO)C(=O)c2cc(NS(C)(=O)=O)ccc2O1	-6	-1	1	-5	x	u
CCOc1ccc(/C=C2\SC(=S)N(NS(=O)(=O)c3ccc(C)cc3)C2=O)cc1OC	14	-24*	x	42*	-2	3
CS(=O)(=O)N1[C@@H](CO)[C@@H](c2ccccc2)C12CN(Cc1cc(F)ccc1F)C2	-6	-7	3	-10	x	40*
CN(C)CCCN(C(=O)COc1ccccc1)c1nc2ccc(F)cc2s1	x	6	2	-15	-6	-2
O=C(c1cccnc1)N1CC2(C1)[C@H](c1ccccc1)[C@@H](CO)N2C(=O)c1cccnc1	2	4	-3	4	x	-7
Cc1ccc(NC(=O)c2ncn(CCCN3CCN(c4ncccn4)CC3)n2)cc1C	-6	-4	0	-5	-6	7
COc1ccc2c3c([nH]c2c1)[C@H](CO)N(C(=O)Nc1ccc(F)cc1)CC31CCN(Cc2cc(F)ccc2F)CC1	-1	-11	-1	0	x	8
O=C(CCCn1c(=S)[nH]c2ccsc2c1=O)Nc1ccc(F)cc1	-2	0	0	-16	21	-10
CN(C)C(=O)C[C@@H]1CC[C@@H]2[C@H](COC[C@H](O)CN2C(=O)c2ccncc2)O1	2	8	-3	14	x	1
Cc1ccc(OCCn2cnc3c(N)ncnc32)cc1	20	x	x	x	-9	x
CC(=O)N[C@@H]1CC[C@H](CC(=O)NCC2CCCCC2)O[C@H]1CO	1	-1	-7	-2	x	1
O=C(N=C1SC2CS(=O)(=O)CC2N1c1ccc(F)c(Cl)c1)C1CC1 (stereo not drawn)	3	12	-4	42*	-7	1
Cc1noc(C)c1NC(=O)N(C)C[C@@H]1Oc2ccc(NC(=O)CCC(F)(F)F)cc2CC(=O)N([C@@H](C)CO)C[C@H]1C	-10	2	-2	30	x	-1
CNc1ccc2ncc(-c3ccc(OC)c(OC)c3)n2n1	58*	-6	-4	35	-10	-7
Cc1ccc(C(=O)OCC(=O)N2C(C)CCCC2C)cc1S(=O)(=O)N1CCOCC1 (stereo not drawn)	-11	2	3	-33	-8	25*
O=C1C=CC2(O[C@H](c3ccccc3)[C@@H](c3ccccc3)O2)[C@H](Sc2ccccc2O)C1	x	-12	33*	26	-6	-5
O=S(=O)(c1ccccc1)N1C[C@H]2[C@@H](c3ccccc31)[C@@H](CO)N2Cc1ccccc1	-8	-49*	1	-1	x	27*
CO[C@H]1CN(C)C(=O)c2cc(NC(=O)Nc3cc(F)ccc3F)ccc2OC[C@@H](C)N(C(=O)c2ccccn2)C[C@@H]1C	12	2	x	-6	x	x
